In PubChem BioAssay AID652257 (The Scripps Research Institute Molecular Screening Center, 2013):
Out of some 370,000 compounds screened, about 4,800 (1.3%) were called active. What follows is part of a selection rich in actives, with near analogues and random picks from the rest. Values without a mark were called inactive.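 The calls were made as follows: active = inhibition above about 21% made by adding two undisclosed values (limit read from the data); inactive = the rest.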

Each compound was assayed against Protein arginine N-methyltransferase 1 (Homo sapiens) (UniProt Q99873) (assay: human PRMT1 activity-probe blockers – biochemical, fluorescence polarization, primary screen (AID 652257)). Conditions: recombinant PRMT1, activity-based probe fluorescence polarization; at 2.79 µM; hits give high values.
Protein arginine N-methyltransferase 1 (Homo sapiens), sequence (Q99873 whole entry, looked up): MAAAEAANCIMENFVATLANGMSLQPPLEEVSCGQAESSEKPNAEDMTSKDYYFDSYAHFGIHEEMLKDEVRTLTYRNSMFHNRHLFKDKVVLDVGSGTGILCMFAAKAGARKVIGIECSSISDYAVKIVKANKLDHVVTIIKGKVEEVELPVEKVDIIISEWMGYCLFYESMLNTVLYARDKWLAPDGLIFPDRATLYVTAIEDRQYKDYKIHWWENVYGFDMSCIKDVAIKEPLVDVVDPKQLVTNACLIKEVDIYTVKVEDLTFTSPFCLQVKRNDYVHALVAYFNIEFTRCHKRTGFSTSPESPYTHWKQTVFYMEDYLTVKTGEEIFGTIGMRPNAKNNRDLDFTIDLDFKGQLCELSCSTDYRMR

Row | SMILES | inhibition
1 | CCOC(=O)[C@]12CCCCC/C=C\1N(Cc1ccc(OC)cc1)C(=O)[C@H]2CC(=O)N1CCOCC1 | 0.54%
2 | O=S(=O)(c1ccc2c(c1)OCCCO2)N1CCN(S(=O)(=O)c2c(F)cccc2F)CC1 | -4.09%
3 | COc1cc(-c2nnn(CC(=O)NCc3ccccc3)n2)cc(OC)c1OC | 2.73%
4 | Cc1cc(=O)[nH]c(=S)[nH]1 | 107% (active)
5 | Clc1ccccc1CSc1nnc(-c2ccco2)c(-c2ccco2)n1 | 45.8% (active)
6 | O=C(Cn1nc(C(=O)O)c2ccccc2c1=O)Nc1ccc(F)cc1 | 2.28%
7 | CCCNC(=O)C1(C)CCCN(C(=O)c2oc3ccccc3c2C)C1 (stereo not given) | -2.54%
8 | O=C(NCc1ccccc1)[C@@H]1CCCN1C(=O)[C@H]1CCCN1C(=O)c1cccc(Cl)c1 | -3.52%
9 | CC1Cn2c(nnc2-c2cccs2)S1 (stereo not given) | 5.98%
10 | CC(C)n1c(-c2ccncc2)n[nH]c1=S | -2.82%
11 | COc1ccc(S[C@]2(C(=O)N(C)C)CC(=O)N(c3ccc(OC)cc3)[C@@H]2c2ccc(OC)cc2)cc1 | -1.57%
12 | COC(=O)C1CN(CCc2ccccc2)CCS(=O)(=O)N1Cc1ccc(F)cc1 (stereo not given) | 0.22%
13 | O=S(=O)(Cc1nnnn1-c1ccc(Br)cc1)c1ccc(F)cc1 | -3.12%
14 | Cc1ccc(C2=CCN(C)C(=O)N2c2ccc(Cl)cc2)cc1 | 1.54%
15 | COc1ccc2[nH]c(=O)c(CN(CC3CCCO3)C(=O)Nc3ccccc3)cc2c1 (stereo not given) | -3.84%
16 | O=C(CCCCCN1C(=O)C2C3C=CC(C3)C2C1=O)Nc1ccccn1 (stereo not given) | -1.78%
17 | Cc1ccc(-n2c(C)cc(/C=C(\C#N)C(=O)NCC3CCCO3)c2C)cc1 (stereo not given) | -0.82%
18 | O=C(CCS(=O)(=O)c1ccccc1)Nc1ccc(Cl)c(Cl)c1 | 1.21%
19 | CC(=O)O[C@@]1(C(C)=O)CCC2[C@H]3C=C(C)C4=CC(=O)CC[C@@]4(C)C3CC[C@]21C (stereo not given in full) | -2.39%
20 | O=C(COC(=O)c1ccccc1SCC(=O)N1CCCC1)Nc1ccccc1OC(F)F | 2.04%
21 | O=C(CN1CCCc2ccccc21)NCc1ccc(F)cc1 | -5.39%
22 | CCOc1ccc(CN(Cc2ccco2)C(c2cccs2)c2nnnn2C(C)(C)C)cc1 (stereo not given) | 2.59%
23 | CC(=O)NCCc1ccc(S(=O)(=O)N(C)C2CCS(=O)(=O)C2)cc1 (stereo not given) | -0.5%

Row | SMILES | inhibition
24 | CC(C)OC(=O)c1cc(NC(=O)C2C3CCC(O3)C2C(=O)O)cc(C(=O)OC(C)C)c1 (stereo not given) | -2.71%
25 | CCOc1ccc(-n2c(SCC(=O)Nc3cc(C)c(NC(=O)c4ccccc4)cc3OC)nnc2-c2cccc(Cl)c2)cc1 | 7.2%
26 | CC12CCC(C(=O)N(CCC#N)CCC#N)(CC1=O)C2(C)C (stereo not given) | -1.4%
27 | COc1ccc(C(=O)N2CCN(c3ccc(C(C)=O)cc3F)CC2)cc1S(=O)(=O)NC1CC1 | 2.01%
28 | COc1cc(C(=S)NCc2ccccc2)cc(Br)c1O | 27.5% (active)
29 | COc1ccccc1C(=O)NC1CCCCN(C(C)C)C1=O (stereo not given) | 2.65%
30 | Cc1ccccc1NC(=O)CSC1=NCCN1 | 9.55%
31 | CC(NC(=S)NC1CCCCC1)C(c1ccccc1)N1CCOCC1 (stereo not given) | 0.42%
32 | COc1cc2c(cc1OC)C(c1ccccc1Br)NC(=O)C2 (stereo not given) | 4.47%
33 | O=c1/c(=C/c2ccc(CNS(=O)(=O)c3ccccc3)o2)sc2n1CCN=2 | 42.5% (active)
34 | C=CC1=C(C(=O)O)N2C(=O)[C@@H](NC(=O)/C(=N/OCC(=O)O)c3csc(N)n3)[C@H]2SC1 | 28.6% (active)
35 | Cc1nnc(SCCCCSc2nnc(C)c(=O)[nH]2)[nH]c1=O | 2.02%
36 | Cc1ccc2nc(SCc3nnc(-c4ccccc4[N+](=O)[O-])o3)c(C#N)cc2c1 | -0.9%
37 | N#Cc1ccc(C(C(=O)NCc2ccccc2)n2c(=O)c(-c3ccco3)nc3ccccc32)cc1 (stereo not given) | 20.9%
38 | CC(=O)Nc1ccc(OC[C@@H](O)CN2CCC(C(O)(c3ccccc3)c3ccccc3)CC2)cc1 | -3.02%
39 | CN(CC(=O)NC1CCCC1)S(=O)(=O)c1cnc[nH]1 | -5.5%
40 | CCn1c(C)c(C)c2cc(C(=O)N3CCN(c4cccc(C)c4C)CC3)ccc21 | 2.44%
41 | CN(CCOc1ccccc1)Cc1nc2cc(Cl)ccc2c(=O)[nH]1 | 2.3%
42 | O=C(CSc1ccccc1)Nc1cccc(S(=O)(=O)N2CCCCC2)c1 | -5.2%
43 | CCC(C)(C)NC(=O)C(c1cccc(OC)c1OC)N(CC(C)C)C(=O)CCC(=O)Nc1cc(C)on1 (stereo not given) | -2.2%
44 | Cc1cccc(C)c1NC(=O)C(Cl)C(=O)c1ccccc1 (stereo not given) | 32% (active)
45 | COc1ccc(NC2=CC(=S)NC(C)(C)C2)cc1 | 33.8% (active)
46 | COc1ccc2c(C(C)c3ccc(N)cc3)cn(C)c2c1 (stereo not given) | -4.35%

Row | SMILES | inhibition
47 | O=C1C(=O)N(Cc2ccc(-c3ccsc3)cc2)c2ccc(OC(F)(F)F)cc21 | -4.19%
48 | O=C(Nc1ccccc1C(=O)N1CCCCC1)c1ccco1 | -7.4%
49 | CN(Cc1ccc(F)cc1)C(=O)COc1ccc2ccccc2c1 | 6.77%
50 | COC(=O)C[n+]1cccc2ccccc21 | 38.1% (active)
51 | O=C(NC(=S)N1CCN(Cc2ccccc2)CC1)c1ccccc1 | 0.22%
52 | Cc1cc(NS(=O)(=O)c2ccc(NC(=S)NC(=O)c3ccc(F)cc3Cl)cc2)no1 | -2.11%
53 | CCc1ccc(NC2Nc3cc(C)nn3S2)cc1 (stereo not given) | 30.6% (active)
54 | COc1ccc(C(=O)COC(=O)COc2ccc(C)c(C)c2)cc1 | 29.1% (active)
55 | N#C/C(=C\c1ccccc1)c1n[nH]c(Cn2cncn2)n1 | -3.96%
56 | CCN1/C(=C\c2ccc3ccccc3[n+]2CC)Sc2cc(C)ccc21 | -5.01%
57 | CC1=C(C(=O)N(C)C)CC(CC(=O)NCCN2CCOCC2)C(=O)N1Cc1ccccc1 (stereo not given) | -1.74%
58 | CC(C)CNc1cccc2c1S(=O)(=O)N(Cc1cn(Cc3ccccc3C(F)(F)F)nn1)Cc1ccccc1O2 | 2.58%
59 | CCCCSc1[nH]c(=O)c(C(=O)OCC)cc1C#N | 5.58%
60 | Nn1c(SCC(=O)N2c3ccccc3Sc3ccccc32)nnc1-c1n[nH]c2c1CCC2 | 5.44%
61 | CCCCOC(=O)CNc1nnc(SCC(=O)OCC)[nH]c1=O | 74.3% (active)
62 | COc1cc2[nH]c(=S)n(Cc3ccc(F)cc3)c(=O)c2cc1OC | 1.22%
63 | Cc1cccc(C)c1NC(=O)C(c1cccc(F)c1)N1CCN(C)CC1 (stereo not given) | -4.4%
64 | CN1C(=O)c2cc(NS(C)(=O)=O)ccc2OC[C@@H]2O[C@@H](CC(=O)NCc3ccc(-c4ccccc4)cc3)CC[C@H]21 | -3.76%
65 | CC(=O)NC1=NC(=O)CS1 | 71.7% (active)
66 | O=C(CSc1n[nH]c(-c2cccnc2)n1)Nc1ccnc2ccccc12 | -1.69%
67 | CC(C)NC(=O)NNc1c(Cl)cncc1Cl | -2.84%
68 | NC(=O)C1(N2CCCCC2)CCN(C2CC(=O)N(Cc3ccc(N4CCCC4=O)cc3)C2=O)CC1 (stereo not given) | 41.5% (active)
69 | O=C(CSc1cccc[n+]1[O-])NCCCc1ccccc1 | -1.06%

Row | SMILES | inhibition
70 | CCC(NC(=O)C1C2C=CC3(CN(Cc4ccccc4)C(=O)C13)O2)c1ccccc1 (stereo not given) | 2.19%
71 | Cc1cc(C)cc(C(=O)NC2C(=O)N3C(C(=O)O)=C(CSc4nnc(C)s4)CSC23)c1 (stereo not given) | 39.9% (active)
72 | COC(=O)C1CN(Cc2ccc(F)cc2)CCS(=O)(=O)N1Cc1ccc(Cl)cc1 (stereo not given) | 0.79%
73 | CC1CCCCC1NC(=O)COC(=O)Cc1ccc(Br)cc1 (stereo not given) | -4.22%
74 | O=S(=O)(c1ccc(Sc2nnc3ccccn23)nc1)N1CCOCC1 | 65.8% (active)
75 | COC(=O)c1cc(S(=O)(=O)N2CCN(C(=O)C3CCCO3)CC2)cn1C (stereo not given) | -1.95%
76 | N#CC1=C(N)Oc2[nH]c(=S)[nH]c(=O)c2C12C(=O)Nc1ccccc12 (stereo not given) | 37.2% (active)
77 | CCOC(=O)c1ccc(N2C(=O)CC(N(C)Cc3ccccc3)C2=O)cc1 (stereo not given) | 1.83%
78 | CCn1c(SCC(C)=O)nc2sc3c(c2c1=O)CCCC3 | -4.09%
79 | COc1ccc(-n2c(COc3ccc(C)cc3)nnc2SCC(=O)Nc2ccc(Oc3ccccc3)cc2)cc1 | -3.87%
80 | Cc1ccc(NC(=O)CCC(=O)c2ccc(Br)cc2)cc1 | -1.58%
81 | Oc1c(C(c2ccco2)N2CCC3(CC2)OCCO3)sc2ncnn12 (stereo not given) | 21.8% (active)
82 | COc1ccccc1NC(=O)c1cc(Cl)nnc1Cl | 0.83%
83 | N#CC1(NC(=O)COC(=O)Cc2n[nH]c(=O)c3ccccc23)CCCCC1 | 1.07%
84 | COc1ccc(-c2nn(C)c(=O)c3ccccc23)cc1NC(=O)COc1ccccc1 | 3.05%
85 | CC(=O)Nc1ccc(C(=O)Nc2nc(-c3cc(C)n(Cc4ccccc4)c3C)cs2)cc1 | 25.2% (active)
86 | CC(C)(C)OC(=O)NCCc1ccccc1/C=C/S(=O)(=O)NCc1ccc(F)cc1 | 0.24%
87 | COc1ccc(C(=O)OCCN(C)C2CN(Cc3cn(Cc4cccc(C)c4)nn3)S(=O)(=O)C2)cc1OC (stereo not given) | -3.17%
88 | CCC(C)[C@@H](C(=O)OC)N(CCc1cn(Cc2ccccc2)nn1)S(=O)(=O)c1ccccc1Br (stereo not given in full) | 1.11%
89 | COc1ccc(-n2c(SCC(=O)NC3CCCC3)nnc2-c2ccncc2)cc1 | 4.19%
90 | COc1ccc(N2CCN(CCNS(=O)(=O)c3ccc(C(C)(C)C)cc3)CC2)cc1 | 0.09%
